Measurements reported in the supplement of paper PMC10105736.
Values without a mark were called inactive.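 How the source made its calls: active = MAPPIT score above the 99th percentile of random reference set scores in the same batch; inactive = at or below it.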

Assays:
Assay in all cases: MAPPIT interaction score (arbitrary units); higher = stronger binary interaction signal, active = hit call of the paper
CG10013 = details: MAPPIT configuration: N-N; pair source set: DPIM
CG10465 = details: MAPPIT configuration: N-N; pair source set: Curagen_high_conf
CAP = details: MAPPIT configuration: N-N
Fkbp12 = details: MAPPIT configuration: N-N; pair source set: Curagen_low_conf
ND-75 = details: MAPPIT configuration: N-N; pair source set: Curagen_low_conf
Pax = details: MAPPIT configuration: N-N; pair source set: screen_2
CG10336 = details: MAPPIT configuration: N-C; pair source set: screen_3
Gint3 = details: MAPPIT configuration: N-N; pair source set: Lit-BM-16
ZnT63C = details: MAPPIT configuration: N-N; pair source set: DPIM
CCT7 = details: MAPPIT configuration: N-N; pair source set: DPIM
CCT3 = details: MAPPIT configuration: N-N; pair source set: DPIM
CASK = details: MAPPIT configuration: N-C; pair source set: screen_4
CG30324 = details: MAPPIT configuration: N-C; pair source set: screen_4
stck = details: MAPPIT configuration: N-C; pair source set: screen_3
CG10444 = details: MAPPIT configuration: N-C; pair source set: screen_3
vlc = details: MAPPIT configuration: N-C; pair source set: screen_3
CG10026 = details: MAPPIT configuration: N-N; pair source set: Finley_Y2H
CCT6 = details: MAPPIT configuration: N-N; pair source set: DPIM
Spt7 = details: MAPPIT configuration: N-N; pair source set: Curagen_high_conf
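Further: HEK293T cells with Epo stimulation, STAT-responsive firefly luciferase reporter, fold induction versus unstimulated cells divided by the larger fold induction of two negative controls lacking either bait or prey.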

B1: Ns1 (protein)
chain: MALKRLKTKKSKRLTGRLKHKIEKKVRDHNKKERRAAKKNPKKGSKKQKLIQIPNICPFKDDILKEVEEAKQRQEAERLARREAFKAEREQNKFKTLESMVEDADMRSTVHGIMHENDAQDQDEKKYKNAVTKEQSLKQYFKEFRKVIENADVVLEVVDARDPLGTRCNEVERAVRGAPGNKRLVLVLNKADLVPRENLNNWIKYFRRSGPVTAFKASTQDQANRLGRRKLREMKTEKAMQGSVCIGAELLMSMLGNYCRNKGIKTSIRVGVVGIPNVGKSSIINSLTRGRSCMVGSTPGVTKSMQEVELDSKIKLIDCPGIVFTSGGENSHAVLKNAQRVGDVKDPFTIAESVLKRASKEYFCTMYDITNYDTFEEFFAKKAARMGKFLKKGVPDVVAAARSVLNDWNTGKIKYCTQPPEVQEGQSVHISASIVHSEAREFDVENFESMETEILEHCAVKTDDIMEITSTGPLEIRQPREEAEPADKITASLVIDEKEKPAKGRKRKLDEEKEKVDPSLLLEENQSLNKGIKQMQKLKKKQNVRNEKKISKITDVLDSFSLGPSSSKAEKYDFDEDYVIE
- MAPPIT interaction score (CG10013): -0.155

B2: AnxB11 (protein)
chain: MYPFGSGMPSHPPTSTNHHEPPRAPFGAGWVPPMQQNSPYPPPSQPHPHSQPSSQMHPQQHQQYPGGAPAPYPPMSAPYPSAAPSYPPYPTSNPYPAQYAPPAHNHYQQPSVSNSPYPADRGYTPAMTAGYDAGYGYGNGQGHGQGHGHGQGHGHGHGQGHEYGHGYGQGYGHGQGHGNGQGHAHRSLPAHREGTPTVVPAANFDAVKDAHDLRKAMKGFGTDEDALINIICRRSNEQRQEIQRQFKTHFGKDLIEDIKSETSGNFEKLLVGLLRPIVDYYCAELNDAMAGLGTDEEVLIEILCTLSNMEINTIKNQYLRLYGAHLESELKSETSGNFKRLLTSLCTAARDESGRVDPVAAKNDARELLKAGELRVGTDESMFNMILCQRNYQQLKLIFQEYEGMTGHSLEKAIKKEFSGDVMEGLIAIYRCVTNKAEYFASRLHKAMAGIGTNDTQLIRVIITRSEIDMTDIKVAFERLYGKSLKSWIKGDTSGHYKHALYALVGEQRSS
- MAPPIT interaction score (CG10465): 0.12

B3: Vinc (protein)
chain: MPVFHTKTIESILDPVAQQVSRLVILHEEAEDGNAMPDLSRPVQVVSAAVANLVKVGRDTINSSDDKILRQDMPSALHRVEGASQLLEEASDMLRSDPYSGPARKKLIEGSRGILQGTSSLLLCFDESEVRKIIQECKRVLDYLAVAEVINTMEQLVQFLKDLSPCLSKVHREVGAREKELTHQVHSEILVRCLEQVKTLAPILICSMKVYIHIVEQQGRGAEEAAENRNYLAARMSDELQEIIRVLQLTTYDEDTSELDNLTVLKKLSNAISNKMEQANEWLSNPYALRGGVGEKALRQVIDNATEISERCLPQDSYPIRKLADEVTAMANTLCELRQEGKGQSPQAESLVRGIRDRMGELKSLVHQAVLGVDKAGVQQTAHTIQGRLEQAVKWLQHPEINDGGLGERAINLIVEEGRKVAEGCPGHQKAEIQQLCDEVERLKRQAAGSGPAAKQAAKQLTQKLYELKAAIQNALVNRIVQDFMDVSTPLKQFTEAVLQPEGTPGREQNFNQKSNNLQAFSDRASKTSRMVAAGGACGNKKIAEILLSSAAQVDSLTPQLISAGRIRMNYPGSKAADEHLQNLKQQYADTVLRMRTLCDQATDPADFIKTSEEHMQVYAKLCEDAIHARQPQKMVDNTSNIARLINRVLLVAKQEADNSEDPVFTERLNAAANRLERSLPAMVGDAKLVATNIADPAAAAAWKNSFQRLLGDVREVRDAIAPPQPPPLPTSLPPPIPELSALHLSNQNAERAPPRPPLPREGLAPVRPPPPETDDEDEGVFRTMPHANQPILIAARGLHQEVRQWSSKDNEIIAAAKRMAILMARLSELVLSDSRGSKRELIATAKKIAEASEDVTRLAKELARQCTDRRIRTNLLQVCERIPTIGTQLKILSTVKATMLGAQGSDEDREATEMLVGNAQNLMQSVKETVRAAEGASIKIRSDQTSNRLQWVRRQPWYQY
- MAPPIT interaction score (CAP; pair source set: Lit-BM-16): 2.34
- MAPPIT interaction score (Fkbp12): 0.498
- MAPPIT interaction score (ND-75): -0.456
- MAPPIT interaction score (Pax): 5.44 (active)

B4: TER94 (protein)
chain: MADSKGEDLATAILKRKDRPNRLIVEEAQNDDNSVVSLSQAKMDELQLFRGDTVILKGKRRKETVCIVLSDDTCPDEKIRMNRVVRNNLCVHLSDVVSVQSCPDVKYGKRVRILPIDESTEGVTGNLFEIYLKPYFLEAYRPIHMGDNFIVRAAMRPIEFKVVLTDPEPYCIVAPETVIFCDGDPIKREEEEESLNAVGYDDIGGCRKQLAQIKEMVELPLRHPSLFKAIGVKPPRGILMYGPPGTGKTLIARAVANETGAFFFLINGPEIMSKLAGESESNLRKAFEEAEKNSPAIIFIDEIDAIAPKRDKTHGEVERRIVSQLLTLMDGMKKSSHLIVMAATNRPNSIDPALRRFGRFDREIDIGIPDATGRLEVLRIHTKNMKLHDDVDLEQIAAESHGHVGADLASLCSEAALQQIREKMDLIDLEDDKIDAEVLASLAVTMENFRYAMTKSSPSALRETVVEVPNTTWTDIGGLESVKKELQELVQYPVEHPDKFLKFGMQPSRGVLFYGPPGCGKTLLAKAIANECQANFISVKGPELLTMWFGESEANVRDIFDKARSAAPCVLFFDELDSIAKARGGNVGDAGGAADRVINQILTEMDGMGAKKNVFIIGATNRPDIIDPAILRPGRLDQLIYIPLPDDKSREAILKANLRKSPLAKEVDLTYIAKVTQGFSGADLTEICQRACKLAIRQAIEAEIRREKERAENQNSAMDMDEDDPVPEITSAHFEEAMKFARRSVSDNDIRKYEMFAQTLQQSRGFGQNFRFPGQTGNTSGSGNNLPVNSPGDNGDDDLYS
- MAPPIT interaction score (CG10336): 2.12
- MAPPIT interaction score (Gint3): 1.48
- MAPPIT interaction score (ZnT63C): -0.374

B5: CG4511 (protein)
chain: MANILENQLFTAAKTIEQQLDQQLDRLDNLDSDDLKVLREQRLREMKDLNNKKQEWLRNGHGTYTELADEKEFFEMSKKSPNIVCHFYRDSTERCKIVDMHLKILAAKHVEAKFCKVNAEKTPFLTQRLRIKVIPTIALVKDSKTKDFIVGFTDLGNCDDFATEMLEWRIAHSGAIDYKGDLMQPPDVKRKPFINRPQKTIRGGYDSDDSDIDLDD
- MAPPIT interaction score (CCT7): 0.524

B6: Lst8 (protein)
chain: MGDQQQLILATGGYDHTIKVWQAHTGNCIKTMRFVETSQVNALDRTPDKTRLAACGYQCIRLYDLESNCTAPVINFDGVQKNVTRLGFQEDGNWMFTAGEDHHVRIWDMIAAPPHCSRIFDCEAPVNAACLHPNQVEIAMGSQNGSVFLWDVKSERHERIVPEVDASIQDVAISPDGRYLAAANNKGNCYIWSLTSQDQKMSTLRPNRKIPAHSRYILRCKFSPDSRLLLTTSGDGTVCIWKTDDFSKWRELCIENYWVWDAAFSADSKWLFTASSDGIARLWKLQTKSSIRDYTGHTKAITALSFKDEIVGK
- MAPPIT interaction score (CCT3): 0.335

B7: Mlp60A (protein)
chain: MPFVPVETPKCPACGKSVYAAEERVAGGYKFHKTCFKCSMCNKALDSTNCTEHEKELFCKNCHGRKYGPKGYGFGGGAGCLSTDTGAHLNRE
- MAPPIT interaction score (CASK): 1.2
- MAPPIT interaction score (CG30324): 3.25
- MAPPIT interaction score (stck): 4.22 (active)

B8: IM18 (protein)
chain: MKLIALCCLLLLGLLGFLAAPGVASPSRHTGPGNGSGSGAGSGNPFRSPSSQQRPLYYDAPIGKPSKTMYA
- MAPPIT interaction score (CG10444): 0.79

B9: Vps28 (protein)
chain: MQEQSPELYEEVKLFRNAREREKYDNMADLYAIINTIQQLEKAYIRDCITPQEYTAACSKYLVQYKVAFKQVQCDEFPSVETFVKKFRLDCPAALERIREDRPITIRDDKGNTSKCIAEIVSLFITIMDKLRLQINTMDALQPDVKDLADNMNRLSLIPEDFDAKLKVEKWLGSLNEMQASDELSEGQVRQFLFDLESAYADFNKLLHSQ
- MAPPIT interaction score (CAP; pair source set: screen_1): 1.33
- MAPPIT interaction score (vlc): 1.09

B10: CG7218 (protein)
chain: MNATLNSAGGKRQLRFRGDVTGSRVEELHHQQQEEQKQKAPLAQDDVAATPTATPAAGSAQQRLQSGTAETCTNTFYDFFKVEMTRGYMLEHDEERYSARRQKIYSFMRIPRDLERFMVYGIMQCADSFLYIHTFLPVRFVMAVWALVSRTVARIFRLRSSGQRLLSPAEICDLLKGVIWMTVTLIMLLVDTNRVYHIIKSQSIIKLYIFYNMLEVGDRLLSAFGQDTIDALFWTATEPKNSKREHFGVLTHVLFTLIYVFLHSGLIMFQATCLNVAVNSNNKGLLTIMISNNFVELKGSVFKKFDKNNLFQLTCSDVRERFHLSVLLFIVVIQTMKEFDWSITQFCVMLPDCFAVLFTEILIDWVKHAFITRFNELPESIYREYTTSLAYDMTQTRQKHAFSDHSDLVARRMGFIPFPLAVVLIKAIYTAVSFENLAAWLLFLLAYLFAMGLRICLTICALGKACKLMKEHQTERNSSTPSSMTNVPVIGAAAPVSAAATGGQNHNNNNNNNNNSISIGSKPAQVTTLLTPPSAGHLDVSKNFSRTSIASTSTPKKAVSEQELDVTNSLELGATALFSNSDVDLDDVCLNEQVTNTNTSSAVQEVYQEQDLVRSQPDLMLLNNSGDGVTSAKAKKATQRLPKRTHKRSESEPGMPSMVEKGGAAGIAGGNQTTQL
- MAPPIT interaction score (CG10026): 1.47

B11: CG8230 (protein)
chain: MGINVSRTADLGSNQWLQRFVGRQHIAHDDEAFWNGLLNYNIVLPENSQDQLNLDSRLEALCQSFIGNNLKTGNFGSLVTVFLEKTSELLSLSDQESNMHVWQTFNALFIIRSLVKYINETGSEFQLLQHFEAMPNAELLQAALEQQQQTPAESATIAMEATEQSAAAAVPVIVDGSKFETFIDALVNLIVVIPVKEFTYHLHLEAVNMLITLLSVHLFAQQPTDKSIVFRTVFKCQHANVLMSALLHFVARIVEVPHTMFGSSSAGSFVFGIAESLLSIFTFRKQPDILKAGQAAGGGELSQRFRTHYPLANQSLLLILILTNHCTAQDNAYRTSLFSCADSKDSPKQGAVSFQIDFSAVYETLCTIVTIDQATLLLYLLLHRNERFYRFVMQQQDLEQLVIPILQTLYNAPDSNSHHIYMSLIVLLILSEDEGFNKNVHTIMLKNITWYTERTISEISLGGILILIVIRTIQYNMLKMRDKYLHTNCLAALANMSGHFRALHPYVAQRLVSLFETLARKHTRLDAQLKEPADSAVFVNVSTTPEDMLQDLSVLEEVLRMVLEILNSCLTNQLVYCPNLVYTLLYKRSVFEGFRSHHAFQDVIQNIDMVVGFFSSRLQRVQEQRGELGVNEVLEVISKGASQWSSDRLRKFPDLKFKYVEEDAPEEFFIPYVWTLVCKYGCVHFSSESIKSVTTDIAC
- MAPPIT interaction score (CCT6): 3.15 (active)
- MAPPIT interaction score (Spt7): -0.0669
